Assay outcomes from PubChem BioAssay.
ALR H2O2 inh – blocks human ALR sulfhydryl oxidase activity | AID 485317 | inhibition, % (test concentration not listed) | P55789 | actives 3.8% (n = 290,000) | purified ALR, DTT oxidation, H2O2 HRP-luminol luminescence;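 active = mean replicate inhibition above about 79%, with every replicate also reaching it, limit read from the data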
Target sequence (P55789 whole entry, looked up): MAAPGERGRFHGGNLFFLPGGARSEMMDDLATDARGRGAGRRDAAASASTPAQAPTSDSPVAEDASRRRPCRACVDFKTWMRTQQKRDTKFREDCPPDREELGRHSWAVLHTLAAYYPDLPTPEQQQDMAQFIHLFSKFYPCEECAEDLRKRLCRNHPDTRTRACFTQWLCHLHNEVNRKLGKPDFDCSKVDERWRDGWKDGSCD
PHOSPHO1 block – inhibitors of human PHOSPHO1 phosphatase; Q8TCT1; recombinant PHOSPHO1, absorbance phosphatase assay; inhibition, % at 13.3 µM; actives 1.1% (n = 290,000); AID 1565; in the data active = inhibition above about 60%
Target sequence (Q8TCT1 whole entry, looked up): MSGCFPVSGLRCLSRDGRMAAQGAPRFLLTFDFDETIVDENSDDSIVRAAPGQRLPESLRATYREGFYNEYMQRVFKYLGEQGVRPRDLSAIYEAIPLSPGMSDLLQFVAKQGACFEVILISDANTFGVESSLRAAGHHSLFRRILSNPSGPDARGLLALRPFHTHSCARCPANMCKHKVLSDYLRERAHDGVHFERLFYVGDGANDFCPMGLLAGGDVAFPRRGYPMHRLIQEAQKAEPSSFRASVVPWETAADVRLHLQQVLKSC
M18AAP inhibitor – blocks P. falciparum M18 aspartyl aminopeptidase | recombinant PfM18AAP, H-Glu-NHMec fluorogenic cleavage | inhibition, % at 7.35 µM | actives 1.2% (n = 290,000);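 active = inhibition above the campaign mean inhibition over all tested compounds plus 3 SD, cut at about 28% in these data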
PfG6PD inh – PfG6PD (Plasmodium falciparum) enzyme inhibition; PfGluPho enzyme, NADPH resazurin-diaphorase fluorescence; inhibition, % at 20 µM; actives 0.78% (n = 350,000); AID 504690;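 active = inhibition reaching at least a set limit at 20 µM in the primary screen, cut at about 59% in these data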
Cardio protect – myocardial damage modulation in H9c2 cells | H9c2 cardiomyocytes, H2O2 injury protection, ATPLite, 2 h | protection from H2O2 cell death, % at 20 µM | actives 0.63% (n = 360,000) | AID 588492;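 active = compounds giving at least 50% protection of heart cells from peroxide-induced death in the single-dose screen, raw or plate-pattern-corrected value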
Numbers stand for hits. Shown are actives, neighbours in structure and some others; about 5.6% of the full set was active somewhere.

How did COc1ccc(CC(=O)NCc2n[nH]c(=S)n2C)cc1 do in these assays?
ALR H2O2 inh: 97; PHOSPHO1 block: inactive; M18AAP inhibitor: inactive; PfG6PD inh: inactive; Cardio protect: inactive

What do the screens show for `Cc1csc(/N=C/c2ccc([N+](=O)[O-])cc2)n1`?
ALR H2O2 inh: 85; PHOSPHO1 block: inactive; M18AAP inhibitor: inactive; PfG6PD inh: inactive; Cardio protect: inactive

What do the screens show for `COc1ccc(C2SCC(=O)N2c2ccc(F)cc2)cc1` (configuration not stated)?
ALR H2O2 inh: 98.8; PHOSPHO1 block: inactive; M18AAP inhibitor: inactive; PfG6PD inh: inactive; Cardio protect: inactive

Results for CSCCC(NC(=O)c1ccccc1)C(=O)N1CC(C)OC(C)C1 (configuration not stated) ?
ALR H2O2 inh: inactive; PfG6PD inh: inactive; Cardio protect: inactive

Results for CS/C(N)=N/N=C/c1cc(Br)cc(Br)c1O ?
ALR H2O2 inh: inactive; PHOSPHO1 block: inactive; M18AAP inhibitor: inactive; PfG6PD inh: inactive; Cardio protect: inactive

What do the screens show for `COCCNC(=S)Nc1ccc2nc(N3CCOCC3)cc(C)c2c1`?
ALR H2O2 inh: 85; PHOSPHO1 block: inactive; M18AAP inhibitor: inactive; PfG6PD inh: inactive; Cardio protect: inactive

How did COc1ccc(Cc2c(C3CCCCC3)nc3ccc(Cl)cn23)c(C)c1 do in these assays?
Cardio protect: inactive

What do the screens show for `CCc1noc(C)c1C(=O)N1CC(C)SC1=Nc1ccc(Cl)cc1` (configuration not stated)?
PfG6PD inh: inactive; Cardio protect: inactive

Results for O=C(CSCc1cc(=O)n2ccsc2n1)Nc1ccccc1 ?
ALR H2O2 inh: 99; PHOSPHO1 block: inactive; M18AAP inhibitor: inactive; PfG6PD inh: inactive; Cardio protect: inactive

Results for COc1cccc(C(C)(O)c2nc(-c3cccs3)cs2)c1 (configuration not stated) ?
Cardio protect: inactive

What do the screens show for `O=C(CSCc1ccc(F)cc1)N1CCN(c2ccc(F)cc2)CC1`?
ALR H2O2 inh: 98; PHOSPHO1 block: inactive; M18AAP inhibitor: inactive; PfG6PD inh: inactive; Cardio protect: inactive

Results for Cc1cc(C(=O)CSc2n[nH]c(N)n2)c(C)n1-c1ccccc1 ?
ALR H2O2 inh: inactive; PHOSPHO1 block: 95; M18AAP inhibitor: inactive; PfG6PD inh: inactive; Cardio protect: inactive

Results for CCC(=O)Nc1nc2ccc(S(C)(=O)=O)cc2s1 ?
ALR H2O2 inh: inactive; PHOSPHO1 block: inactive; M18AAP inhibitor: inactive; PfG6PD inh: inactive; Cardio protect: inactive

What do the screens show for `O=C(CCC1CCCCC1)NC1CCCCC1`?
PfG6PD inh: inactive; Cardio protect: inactive

What do the screens show for `CCCCNC(=O)C1(C)CCCCN1C(=O)c1ccc2c(c1)C(C)(C)CCC2(C)C` (configuration not stated)?
Cardio protect: inactive

Results for Nc1c(C(=O)N2CCOCC2)sc2nc3c(cc12)CCCC3 ?
PHOSPHO1 block: inactive; M18AAP inhibitor: 31; PfG6PD inh: inactive; Cardio protect: inactive

How did C/C(N)=C(/C#N)C(=O)CSc1nnc(Nc2c(C)cccc2C)s1 do in these assays?
ALR H2O2 inh: inactive; PHOSPHO1 block: 67; M18AAP inhibitor: inactive; PfG6PD inh: inactive; Cardio protect: inactive

What do the screens show for `[O-][n+]1c2c(c3c4non(O)c4ccc31)CCCC2`?
ALR H2O2 inh: 94; PHOSPHO1 block: inactive; M18AAP inhibitor: inactive; PfG6PD inh: inactive; Cardio protect: inactive

Results for Cc1cc(C)n(CCC(=O)N/N=C/c2cccc([N+](=O)[O-])c2)n1 ?
ALR H2O2 inh: inactive; PHOSPHO1 block: inactive; M18AAP inhibitor: inactive; PfG6PD inh: inactive; Cardio protect: inactive

How did COc1ccc(Nc2ccccc2NC(=O)c2ccccc2Br)cc1 do in these assays?
ALR H2O2 inh: 82; PHOSPHO1 block: inactive; M18AAP inhibitor: inactive; PfG6PD inh: inactive; Cardio protect: inactive

What do the screens show for `Cc1ccc(C=Nc2ccc(N(C)C)cc2)o1`?
ALR H2O2 inh: 98.1; PHOSPHO1 block: inactive; M18AAP inhibitor: inactive; PfG6PD inh: inactive; Cardio protect: inactive

What do the screens show for `COc1cccc(NC(=O)Nc2cccnc2)c1`?
ALR H2O2 inh: inactive; PHOSPHO1 block: inactive; M18AAP inhibitor: inactive; PfG6PD inh: inactive; Cardio protect: inactive

What do the screens show for `CCOC(=O)c1ccc2[nH]c(C)c(C)c2c1`?
ALR H2O2 inh: 98; M18AAP inhibitor: inactive; PfG6PD inh: inactive; Cardio protect: inactive

Results for COCC(=O)N/N=C/c1c(C)[nH]n(-c2ccccc2)c1=O ?
ALR H2O2 inh: inactive; PHOSPHO1 block: inactive; M18AAP inhibitor: inactive; PfG6PD inh: inactive; Cardio protect: inactive

How did Cc1ccc(-c2noc(-c3ccno3)n2)cc1 do in these assays?
ALR H2O2 inh: inactive; PHOSPHO1 block: inactive; M18AAP inhibitor: inactive; PfG6PD inh: inactive; Cardio protect: inactive

What do the screens show for `Cc1[nH]c2ccc(C(=O)N3CCCC3)cc2c1C`?
ALR H2O2 inh: 90; PHOSPHO1 block: inactive; M18AAP inhibitor: inactive; PfG6PD inh: inactive; Cardio protect: inactive

What do the screens show for `CCCc1cc(=O)[nH]c(SCc2nc3ccc([N+](=O)[O-])cc3[nH]2)n1`?
ALR H2O2 inh: 99; PHOSPHO1 block: inactive; M18AAP inhibitor: inactive; PfG6PD inh: inactive; Cardio protect: inactive

How did O=C(Nc1ccc(Br)cc1)c1cccc2c1C(=O)N(C1CCCCC1)C2 do in these assays?
ALR H2O2 inh: inactive; PHOSPHO1 block: inactive; M18AAP inhibitor: inactive; PfG6PD inh: inactive; Cardio protect: inactive

Results for CC1(C)CC2(CC(C)(C(=O)CSc3nc4ccccc4s3)OC2=O)C(=O)O1 (configuration not stated) ?
ALR H2O2 inh: 91; PHOSPHO1 block: inactive; M18AAP inhibitor: inactive; PfG6PD inh: inactive; Cardio protect: inactive

What do the screens show for `Cc1oc(-c2ccccc2)nc1CSc1nc2c(c(=O)[nH]1)CCC2`?
PHOSPHO1 block: inactive; M18AAP inhibitor: inactive; PfG6PD inh: inactive; Cardio protect: inactive

What do the screens show for `CCN1CCN(C(=O)CCc2nnc(CCc3c[nH]c4ccccc34)o2)[C@@H](C)C1=O`?
ALR H2O2 inh: inactive; PHOSPHO1 block: inactive; M18AAP inhibitor: inactive; PfG6PD inh: inactive; Cardio protect: inactive

How did O=C(CC(Nc1ccccc1Cl)C(=O)O)c1ccccc1 (configuration not stated) do in these assays?
ALR H2O2 inh: 98; PHOSPHO1 block: inactive; M18AAP inhibitor: inactive; PfG6PD inh: inactive; Cardio protect: inactive

What do the screens show for `COc1cccc(NC(=O)CSc2c3c(nc4ccccc24)CCCC3)c1`?
ALR H2O2 inh: 99.2; PHOSPHO1 block: inactive; M18AAP inhibitor: inactive; PfG6PD inh: inactive; Cardio protect: inactive

Results for O=[N+]([O-])c1ccc(NN=Cc2cccc3ccccc23)nc1 ?
PfG6PD inh: inactive; Cardio protect: inactive
